Out of some 360,000 compounds screened, about 2,400 (0.67%) were called active.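 How the source made its calls: active means compounds whose normalised, plate-corrected inhibition of enzyme fluorescence in the single-dose primary screen is 50% or more; inactive means the rest.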 This excerpt belongs to a sample that is enriched for actives.
Target: Fatty acid synthase (Homo sapiens) (UniProt P49327)
Assay: FAS thioesterase domain inhibitors, primary screen, biochemical, fluorescence intensity, uHTS (AID 602261);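 further: 0% = DMSO with enzyme and 100% = substrate without enzyme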
Conditions: recombinant FAS-TE, OMFH fluorogenic substrate, fluorescence endpoint; at 15 µM; hits give high values

Chain of Fatty acid synthase (Homo sapiens) (P49327 whole entry, looked up, the tested form may be a part): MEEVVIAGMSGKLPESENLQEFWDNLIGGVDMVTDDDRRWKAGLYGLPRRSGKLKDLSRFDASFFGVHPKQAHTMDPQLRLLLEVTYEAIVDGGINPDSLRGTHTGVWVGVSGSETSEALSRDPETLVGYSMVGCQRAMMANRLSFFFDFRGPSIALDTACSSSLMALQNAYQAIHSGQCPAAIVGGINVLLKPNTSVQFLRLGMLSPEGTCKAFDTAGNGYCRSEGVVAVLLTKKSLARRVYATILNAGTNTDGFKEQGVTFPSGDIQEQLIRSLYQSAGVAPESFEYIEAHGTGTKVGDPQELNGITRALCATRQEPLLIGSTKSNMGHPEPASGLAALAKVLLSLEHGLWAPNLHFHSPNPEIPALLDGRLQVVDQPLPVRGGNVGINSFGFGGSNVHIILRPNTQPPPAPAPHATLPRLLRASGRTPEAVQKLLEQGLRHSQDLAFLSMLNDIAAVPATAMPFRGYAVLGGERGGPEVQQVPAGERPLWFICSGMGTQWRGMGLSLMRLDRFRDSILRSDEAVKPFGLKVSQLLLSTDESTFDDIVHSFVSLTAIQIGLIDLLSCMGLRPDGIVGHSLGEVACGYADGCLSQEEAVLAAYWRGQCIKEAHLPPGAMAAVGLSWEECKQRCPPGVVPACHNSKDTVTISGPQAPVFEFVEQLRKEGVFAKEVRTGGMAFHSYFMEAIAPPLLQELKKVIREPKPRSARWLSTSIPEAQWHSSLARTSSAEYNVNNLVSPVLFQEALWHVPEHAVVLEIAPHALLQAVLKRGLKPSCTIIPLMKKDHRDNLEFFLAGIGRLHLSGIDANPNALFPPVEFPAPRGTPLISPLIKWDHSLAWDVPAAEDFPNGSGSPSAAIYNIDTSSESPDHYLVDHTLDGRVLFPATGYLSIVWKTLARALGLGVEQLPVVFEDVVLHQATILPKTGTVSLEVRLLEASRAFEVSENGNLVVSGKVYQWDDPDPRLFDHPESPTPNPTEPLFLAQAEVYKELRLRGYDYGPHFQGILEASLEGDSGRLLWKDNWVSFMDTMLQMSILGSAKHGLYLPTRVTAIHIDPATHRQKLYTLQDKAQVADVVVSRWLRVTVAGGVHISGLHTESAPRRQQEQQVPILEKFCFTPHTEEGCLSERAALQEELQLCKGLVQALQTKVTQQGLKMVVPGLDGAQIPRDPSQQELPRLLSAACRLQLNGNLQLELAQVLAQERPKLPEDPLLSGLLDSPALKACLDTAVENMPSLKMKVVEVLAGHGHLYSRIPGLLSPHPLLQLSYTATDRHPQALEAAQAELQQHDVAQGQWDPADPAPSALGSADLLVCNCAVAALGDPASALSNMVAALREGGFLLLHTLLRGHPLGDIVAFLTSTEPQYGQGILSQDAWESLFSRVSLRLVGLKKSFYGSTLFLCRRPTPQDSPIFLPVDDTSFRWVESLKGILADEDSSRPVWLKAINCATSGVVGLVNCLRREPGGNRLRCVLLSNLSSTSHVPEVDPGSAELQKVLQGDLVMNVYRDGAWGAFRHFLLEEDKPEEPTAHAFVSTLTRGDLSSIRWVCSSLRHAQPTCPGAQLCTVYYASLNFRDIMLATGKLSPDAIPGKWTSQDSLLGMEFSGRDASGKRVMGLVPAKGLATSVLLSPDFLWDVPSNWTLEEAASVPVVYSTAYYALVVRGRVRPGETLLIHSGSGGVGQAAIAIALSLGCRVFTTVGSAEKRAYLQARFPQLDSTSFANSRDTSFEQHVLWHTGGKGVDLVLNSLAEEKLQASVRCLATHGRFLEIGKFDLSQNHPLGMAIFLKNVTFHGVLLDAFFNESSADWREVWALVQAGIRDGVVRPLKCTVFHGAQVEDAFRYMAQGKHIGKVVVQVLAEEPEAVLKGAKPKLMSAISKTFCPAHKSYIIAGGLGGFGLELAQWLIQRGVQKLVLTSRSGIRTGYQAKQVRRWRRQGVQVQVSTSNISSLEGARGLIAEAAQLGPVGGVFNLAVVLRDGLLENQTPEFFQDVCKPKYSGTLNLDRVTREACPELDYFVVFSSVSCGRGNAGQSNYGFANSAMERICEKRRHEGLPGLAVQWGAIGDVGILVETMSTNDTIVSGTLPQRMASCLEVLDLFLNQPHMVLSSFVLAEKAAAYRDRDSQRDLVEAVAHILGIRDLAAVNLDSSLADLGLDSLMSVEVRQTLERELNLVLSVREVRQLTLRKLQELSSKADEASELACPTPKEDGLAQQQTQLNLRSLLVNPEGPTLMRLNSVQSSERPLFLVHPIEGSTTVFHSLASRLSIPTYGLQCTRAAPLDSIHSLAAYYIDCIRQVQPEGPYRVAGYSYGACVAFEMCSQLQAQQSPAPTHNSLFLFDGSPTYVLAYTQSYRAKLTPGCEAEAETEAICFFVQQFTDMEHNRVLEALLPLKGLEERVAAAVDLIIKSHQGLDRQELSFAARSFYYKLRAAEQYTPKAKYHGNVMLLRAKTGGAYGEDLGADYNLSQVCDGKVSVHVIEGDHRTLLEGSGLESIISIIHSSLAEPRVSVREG

inhibition, active:
O=C(NCCCCc1ccccc1)C1CC(c2ccc([N+](=O)[O-])cc2)=NO1 (configuration not stated) 54.2%
Cc1cccc(N=C2NC(=O)/C(=C/c3cn(C)c4ccccc34)S2)c1 52.4%
CC(C)c1ccc2c(c1)c(SC(C)(C)C)c(CC(C)(C)C(=O)O)n2Cc1ccc(Cl)cc1 80.4%
COc1ccc(-c2nnc(SC(=O)N3c4ccccc4Sc4ccccc43)o2)cc1 51.9%
O=C(/C=C/c1cccc([N+](=O)[O-])c1)NCCSCc1ccco1 55.4%
COc1ccc(-c2nc3cnccn3c2NC(C)(C)CC(C)(C)C)cc1O 55%
O=C(c1ccc(Cl)c([N+](=O)[O-])c1)N1CCN(c2ccccc2)CC1 53.6%
C/C(=N\Nc1nc(N2CCOCC2)nc(N2CCOCC2)n1)c1ccc([N+](=O)[O-])cc1 57.8%
O=C(Nc1cccc(Cl)c1)c1cc([N+](=O)[O-])ccc1N1CCN(CCO)CC1 68.1%
O=C1[C@H]2[C@@H](c3ccc(Cl)cc3)N3C(=O)N(c4cccc(F)c4)C(=O)[C@@]3(Cc3ccccc3)[C@H]2C(=O)N1C1CCCCC1 92.2%
Cc1ccc(S(=O)(=O)c2nnn3c2nc(N2CCN(c4ccccn4)CC2)c2ccccc23)cc1 65.9%
O=S(=O)(Nc1cccc(-n2cnnn2)c1)c1cnc(Cl)c(Cl)c1 56.8%
COc1ccc([N+](=O)[O-])cc1N(CC(O)Cn1nnc2ccccc21)S(=O)(=O)c1ccc(C)cc1 (configuration not stated) 51.1%
O=c1ccc2c(-c3ccccc3S(=O)(=O)O)c3ccc(O)c(O)c3oc-2c1O 54.8%
Fc1ccc(-n2c(Cc3ccccc3)nnc2SCc2nc(-c3ccc(Cl)cc3)no2)cc1 52.6%
CCOC(=O)c1ccc(NC(=O)c2nc[nH]c2C(=O)N[C@@H](CCCCNC(=O)OC(C)(C)C)C(=O)OC(C)(C)C)cc1 85.2%
Cc1cccc(NC(=O)c2cc([N+](=O)[O-])ccc2N2CCN(C)CC2)c1 56.8%
O=C(N/N=C/c1cc([N+](=O)[O-])ccc1O)/C(=C\c1cccs1)NC(=O)c1ccccc1 56.5%

inhibition, inactive:
CC12C(=O)N(c3ccccc3)C(=O)C1C(c1ccccc1)N1CCCN12 (configuration not stated) -2.7%
COCc1c(N)c(C)nc(Cl)c1C#N -5.4%
CC(=O)c1nn(-c2cccc(Br)c2)cc1C(=O)c1cccc2ccccc12 27.7%
Cc1sc2nc(SCCO)n(-c3ccccc3)c(=O)c2c1C -4.5%
Cc1ccc(C(=O)C(=S)N2CCOCC2)cc1 -7.7%
Cc1cccc(NC(=O)CSc2nc3c(c(=O)[nH]2)CCC3)c1C -9.1%
O=C(Nc1nnc(SCc2c(Cl)cccc2Cl)s1)C1CCCO1 (configuration not stated) 0.2%
CCC1NC(=O)c2cccnc2-n2c1nc1ccc(C)cc1c2=O (configuration not stated) -5.4%
O=C(N1CCCC1)C12CC3CC(C1)CC(C(=O)N1CCCC1)(C3)C2 -5.3%
O=C(c1ccc2c(c1)C(=O)N(c1ccc(Cl)cc1)C2=O)N1CCN(c2ccccn2)CC1 -5.5%
O=C(NCc1ccccc1)C1CCN(C(=O)Cc2ccccc2)CC1 -4.1%
CCCOC(=O)c1ccc(N2C(=O)c3ccccc3C2=O)cc1 -2.6%
CC(C)[C@@H]1COC(c2cccc(C3=N[C@H](C(C)C)CO3)c2)=N1 1.1%
COc1ccc(NS(=O)(=O)c2ccc(N3CCOCC3)c(NC(=O)/C=C/C(=O)O)c2)cc1 -5.8%
COc1ccc(CN(C(=O)CSc2nnc(-c3ccc(OC)c(OC)c3)o2)c2ccc(F)cc2)cc1 45.7%
O=C(Nc1ccnn1C1CCN(C/C=C/c2ccc(F)cc2)CC1)C1CCCC1 -0.7%
Cc1ccc(S(=O)(=O)NCC(=O)N(CC(=O)NCC2CCCO2)c2cccc(F)c2)cc1 (configuration not stated) -4.4%
COc1ccccc1CNS(=O)(=O)CC12CCC(CC1=O)C2(C)C (configuration not stated) 2.9%
CCc1nc2ccc(C(=O)N(C)Cc3ccco3)cn2c1N(C)C(=O)Cc1ccccc1 -8%
Cc1ccc(NC(=O)N2CCSc3ccccc32)cc1 3.8%
Cc1ccc(S(=O)(=O)N2CCN(C)CC2)cc1C(=O)NC1CCCCC1 -7%
O=S(=O)(Cc1noc(-c2ccc(OC(F)(F)F)cc2)n1)c1ccc(F)cc1 15.8%
O=C(O)c1ccccc1N=N/C(=N/Nc1cc(S(=O)(=O)O)ccc1O)c1ccccc1 3.7%
CCCNC(=O)COc1coc(CN2CCN(Cc3ccccc3)CC2)cc1=O -9.4%
CC(C)CNC(=O)COC(=O)/C=C/c1ccco1 -7.5%
COc1ccc(-c2cc(=O)oc3cc(OCC(=O)N(C)C4CCS(=O)(=O)C4)ccc23)cc1 (configuration not stated) -3.1%
O=C(COC(=O)Cc1ccc([N+](=O)[O-])cc1)NC1CCCCCC1 22.7%
O=C(CCCl)Nc1ccc(S(=O)(=O)NCc2ccco2)cc1 -1.3%
C/C(=N/NC(=O)CC(=O)N/N=C(\C)c1ccc([N+](=O)[O-])cc1)c1ccc([N+](=O)[O-])cc1 36%
COc1ccc([N+](=O)[O-])cc1N(CC(O)CN(CC(C)C)CC(C)C)S(=O)(=O)c1ccc(C)cc1 (configuration not stated) 32.7%
CSc1ccccc1NC(=O)c1cnc2sc(C)cn2c1=O 4.9%
CCCCCc1c(Cc2ccccc2)ncn1CCc1ccccc1OC 11%
CC(C)CN(C(=O)CSc1ncnc2sccc12)C1CCS(=O)(=O)C1 (configuration not stated) -7.9%
CN(C(=O)c1ccc(NC(=O)Cc2cccc(NC(=O)C3CCN(C(=O)c4ccccc4)CC3)c2)cc1)C1CC1 -9.5%
Cc1ccc(S(=O)(=O)N2CCN(C(=O)c3ccccc3-c3nc4ccccc4s3)CC2)c(C)c1 15.3%
O=C(COc1ccc(Cl)cc1)NCCC1=CCCCC1 15.7%
CC(C)C[C@H](NC(=O)NCCc1ccc(Cl)cc1)C(=O)O -6.2%
Cc1cccc(CSc2nc3c(c(=O)n2C)SCC3)c1 12.5%
COc1cc(/C=C/C(=O)Nc2ccc(OC)c(S(=O)(=O)N3CCOCC3)c2)ccc1OCC#N -0.4%
COC(=O)[C@@H]1CC(O)CN1C(=O)C12CC3CC(CC(C3)C1)C2 (some centres not stated) -6.7%
COCCn1c(SCC(=O)Nc2cc(Cl)ccc2OC)nc2c(c1=O)SC(C)C2 (configuration not stated) 20.2%
Cc1cccc([C@@H]2[C@@H]3C(=O)N(Cc4ccccc4)C(=O)[C@@H]3[C@]3(C)C(=O)N(c4ccc(Br)cc4)C(=O)N23)c1 39.4%
Cc1ccc(S(=O)(=O)/N=C(/NC(=S)Nc2c(C)n(C)n(-c3ccccc3)c2=O)c2ccccc2)cc1 -4.4%
CCOc1ccc(CCNC(=O)COC(=O)c2ccc(F)c(S(=O)(=O)N3CCOCC3)c2)cc1OCC -4.3%
O=C(Cn1nnc2ccccc2c1=O)Nc1cc(C(F)(F)F)ccc1N1CCOCC1 5.9%
Cc1ccnc(NC(=O)c2ccc(Cl)c([N+](=O)[O-])c2)c1 23.1%
CCCCCN(C(=O)CCC(=O)OCC(=O)NC1CCC(C)CC1)c1c(N)n(CCCC)c(=O)[nH]c1=O (configuration not stated) -3.8%
O=C(NC1CCCC1)C1c2ccccc2OCC(=O)N1Cc1ccccc1 (configuration not stated) -7.8%
Cc1ccc(N2C(=O)N3[C@@H]4c5ccccc5OC[C@@H]4[C@@H](c4ccccc4)[C@@]3(C)C2=O)cc1 48.3%
O=C(Nc1ccc(S(=O)(=O)N2CCCCCC2)cc1)c1c(F)cccc1F 12%
COc1ccc(CNC(=O)CCCn2nc(C)c([N+](=O)[O-])c2C)cc1 10.9%
Cc1cc2c(cc1C)N(C(=O)CN1C(=O)c3ccccc3C1=O)C(C)(C)c1ssc(=S)c1-2 43.2%
CC1(C)Cc2nc3sc4c(SCC(=O)NC(c5ccccc5)c5ccccc5)ncnc4c3cc2CO1 -7.6%
CC(=O)c1ccc(S(=O)(=O)N2CCC3(CC2)OCCO3)cc1 -3.8%
Cc1occc1C(=O)N/N=C/c1ccc(-c2cccc([N+](=O)[O-])c2)o1 20.7%
CC(C)(C)c1ccc(/C=C/C(=O)NC2CCS(=O)(=O)C2)cc1 (configuration not stated) -0.6%
COc1ccc(C2CC(=O)n3c(nc4ccccc43)S2)cc1OC (configuration not stated) -161%
CCN1CCCC1CNC(=O)c1ccc2c(c1)NC(=O)/C(=C\c1ccccc1F)S2 (configuration not stated) -6.6%
Cc1ccc(S(=O)(=O)Nc2ccc3c(c2)C(=O)N([C@H](C)CO)C[C@@H](C)[C@@H](CN(C)C(=O)Nc2cccc4ccccc24)O3)cc1 -2.7%
Brc1ccccc1/C=N/Nc1nc2ccccc2o1 -4.3%
COc1ccccc1C(=O)N(C1=NC(C)CS1)c1ccc(Cl)cc1 (configuration not stated) 6.9%
Nc1cc(OC(=O)c2ccccc2Br)nn1S(=O)(=O)c1ccccc1 5.4%
O=C(Cc1ccccc1)NNS(=O)(=O)c1ccc([N+](=O)[O-])cc1 11.1%
CCOC(=O)N1CCN(S(=O)(=O)N2CCCC(C(=O)NCCCN3CCC(C)CC3)C2)CC1 (configuration not stated) -9%
Cc1ccc(S(=O)(=O)n2cnc3ccccc32)c(C)c1 -4.2%
Cc1ccc(C)c(Cn2cnc3c(oc4ccccc43)c2=O)c1 16.6%
COc1cc(C(O)c2nc(-c3cnn(C)c3)cs2)ccc1F (configuration not stated) -5.1%
O=C(Cc1ccc(S(=O)(=O)N2CCOCC2)s1)NCCOc1ccccc1F -0.5%
CCCOc1ccc(/C(O)=C2/C(=O)C(=O)N(CCN(C)C)C2c2ccc(OC)c(OC)c2)cc1 (configuration not stated) -4.4%
C#CCN(C[C@@H]1[C@@H](OC(=O)NC2CC2)[C@@H](OC(=O)NC2CC2)Cn2c(=O)ccc(=O)n21)S(=O)(=O)c1ccc(C)cc1 -8%
Cc1cccc(C(=O)N2CCN(S(=O)(=O)N3CCCCC3)CC2)c1 -2.1%
COc1cc(C(=O)OC2CCOC2=O)c([N+](=O)[O-])cc1OC (configuration not stated) -3.6%
COCCCN1C(=O)C(CC(=O)NCc2cccs2)CC(C(=O)N2CCOCC2)=C1C (configuration not stated) -5.4%
CCc1ccc([C@@H]2CC(=O)[C@@H]3CN(S(=O)(=O)c4ccc(C)cc4)[C@H](c4ccc(Cl)cc4)C[C@@H]3N2S(=O)(=O)c2ccc(C)cc2)cc1 12.7%
CCOC(=O)N1CCN(Cc2nc3cc(NC(C)=O)ccc3n2C)CC1 -7%
COCCSc1nnc(NC(=O)c2cc(OC)c(OC)cc2[N+](=O)[O-])s1 -10.4%
Cc1ccc(S(=O)(=O)N(CC(O)CN2CCCCC2)c2cccc([N+](=O)[O-])c2)cc1 (configuration not stated) 2.6%
N[C@@H](Cc1ccccc1)C(=O)N1CCC(C(=O)NCC(=O)Nc2ccc(F)cc2)CC1 -6.7%
CCOC1=C2[C@@H](CN(S(=O)(=O)c3ccc(C)cc3)[C@H]2c2ccccc2F)[C@H]2C(=O)N(Cc3ccccc3)C(=O)[C@H]2C1 35.8%
